Source: PubChem BioAssay (Tox21)
Unmarked numbers belong to inactive results. Inconclusive results are not listed. A call without a number means that no potency is given here. Active and inactive are the calls of the source. Unless noted, calls follow the shape of the dose curve; as a rule, active = well fitted curve in the direction sought with a large enough effect in the repeat runs; inconclusive = weak or mixed curves; inactive = no such curve, though single readings can be large; an effect the other way counts as inactive or inconclusive.

How the values were obtained:
[1] = qHTS assay for small molecule agonists of the p53 signaling pathway (AID 651631; calls by dose curve; also: nearly all actives have a fitted effect of over 15% in size; also: potency is read from the fitted curve at half-maximal effect)
Procedure, shortened: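 Fluorescence intensity from cleaved LiveBLAzer B/G substrate (2 h, room temperature) served as the signal. Beforehand, HCT-116 reporter cells bearing p53 response elements were treated 16 h at 37 °C with DMSO-dissolved compounds.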

[2] = qHTS assay for small molecules that induce genotoxicity in human embryonic kidney cells expressing luciferase-tagged ATAD5 (AID 651632); also: nearly all actives have a fitted effect of over 15% in size
Procedure, shortened: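 Luminescence read-out: after 16 hr compound exposure at 37C, ATAD5-luciferase HEK293T cells received Amplite, 30 min RT, then CCD imaging. A rise in signal marks genotoxic stress.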

[3] = qHTS assay for small molecule agonists of the p53 signaling pathway - cell viability (AID 651633; calls by dose curve;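 also: p53RE-bla HCT reporter cells with a stable beta-lactamase p53 reporter; nearly all actives have a fitted effect of over 30% in size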)
Procedure, shortened: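 Viability counter-read: CellTiter-Glo luminescence (30 min, room temperature) in the same p53RE-bla plates. These plates had been exposed to compounds for 16 h at 37 C.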

[4] = qHTS assay for small molecules that induce genotoxicity in human embryonic kidney cells expressing luciferase-tagged ATAD5 - cell viability (AID 651634; calls by dose curve; also: nearly all actives have a fitted effect of over 25% in size; also: potency is read from the fitted curve at half-maximal effect)
Procedure, shortened: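 HEK293T ATAD5-luc cells, 2,000/well; compound 15.5 hr, 37C/5% CO2; CellTiter-Fluor 30 min, 37C; fluorescence read.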

[5] = qHTS assay for small molecule disruptors of the mitochondrial membrane potential - cell viability (AID 720634; calls by dose curve;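 also: human HepG2 liver cancer cells; nearly all actives have a fitted effect of over 20% in size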)
Procedure, shortened: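 Luminescence from CellTiter-Glo (ATP content) gave viability in HepG2 cells, read in the same wells as the MMP dye assay after 1 hr compound exposure at 37 C.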

[6] = qHTS assay to test for compound auto fluorescence at 590 nm (red) in HepG2 cells (AID 720674)
Procedure, shortened: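 1 hr compound incubation on HepG2 cells, 37 C, 5% CO2; plate read ex 540 nm / em 590 nm; intensities reported as Rose Bengal sodium equivalents.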

[7] = qHTS assay to test for compound auto fluorescence at 535 nm (green) in HepG2 cells (AID 720675)
[8] = qHTS assay to test for compound auto fluorescence at 460 nm (blue) in HEK293 cells (AID 720678)
Procedure, shortened: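 Auto fluorescence in the blue band was quantified as triamterene equivalency. HEK293 cells were seeded at 2,000/well, dosed after a 4-5 hr attachment, and kept overnight at 37C before the 405/460 nm reading.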

[9] = qHTS assay to test for compound auto fluorescence at 590 nm (red) in HEK293 cells (AID 720679)
Procedure, shortened: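 Autofluorescence equivalency to Rose Bengal sodium, 540/590nm, in HEK293 cells exposed overnight to 23 nL compound per well.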

[10] = qHTS assay to test for compound auto fluorescence at 535 nm (green) in HEK293 cells (AID 720680)
[11] = qHTS assay to test for compound auto fluorescence at 460 nm (blue) in HEK293 cell free culture (AID 720681)
Procedure, shortened: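 Blue fluorescence (Ex 405/Em 460 nm, triamterene-equivalent) was read immediately after pin transfer of compound or DMSO into medium (DMEM, 10% FBS) without cells.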

[12] = qHTS assay to test for compound auto fluorescence at 535 nm (green) in HEK293 cell free culture (AID 720682)
Procedure, shortened: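 Intrinsic compound fluorescence is measured in culture medium containing 10% FBS, with excitation at 485 nm and detection at 535 nm, referenced to fluorescein.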

[13] = qHTS assay to test for compound auto fluorescence at 590 nm (red) in HepG2 cell free culture (AID 720684)
Procedure, shortened: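 Cell-free; medium MEM + 10% FBS; compound or DMSO added by pintool; read Ex 540/Em 590 nm; Rose Bengal sodium as red reference fluorophore.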

[14] = qHTS assay to test for compound auto fluorescence at 460 nm (blue) in HepG2 cell free culture (AID 720685)
Procedure, shortened: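 Cell-free plates of MEM plus 10% FBS received 23 nL compound or DMSO vehicle; blue-channel (405/460 nm) intensity scored against triamterene as reference fluorophore.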

[15] = qHTS assay to test for compound auto fluorescence at 535 nm (green) in HepG2 cell free culture (AID 720686)
[16] = qHTS assay to test for compound auto fluorescence at 460 nm (blue) in HepG2 cells (AID 720687)
Procedure, shortened: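 Blue-channel autofluorescence (Ex/Em 405/460 nm, triamterene-equivalent) was measured after 1 hr compound exposure at 37 C, 5% CO2. Cells were HepG2, plated overnight at 37 C in MEM plus 10% FBS.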

[17] = molecular target: Glucocorticoid receptor (Homo sapiens) (UniProt P04150); test: qHTS assay to identify small molecule agonists of the glucocorticoid receptor (GR) signaling pathway (AID 720691; active = well fitted activation curve with a large enough effect in the signal ratio in the repeat runs, not every such curve was filed as active; the % refers to the signal ratio); conditions: GR-bla HeLa, beta-lactamase reporter ratio, 18 h; activation: at 62.4 µM (top of the series) unless noted
Procedure, shortened: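 HeLa GR-bla reporter line; cells pre-incubated 4 h, compound in DMSO 18 h at 37 C; LiveBLAzer B/G FRET substrate 2 h RT; fluorescence intensity read-out.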

[18] = molecular target: Glucocorticoid receptor (Homo sapiens) (UniProt P04150); test: qHTS assay to identify small molecule antagonists of the glucocorticoid receptor (GR) signaling pathway (AID 720692; active = well fitted inhibition curve with a large enough effect in the signal ratio in the repeat runs, not every such curve was filed as active; the % refers to the signal ratio; also: potency is read from the fitted curve at half-maximal effect)
Procedure, shortened: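 Read-out: beta-lactamase FRET substrate fluorescence, 2 h at room temperature, in HeLa cells stably carrying a GRE-driven bla reporter. Compounds were co-incubated with 5 nM dexamethasone agonist (final) for 18 h at 37 C.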

[19] = qHTS assay to test for compound auto fluorescence at 590 nm (red) in HEK293 cell free culture (AID 720683)
Procedure, shortened: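 Red-channel autofluorescence of compounds in culture medium (DMEM, 10% FBS), no cells, measured at 540/590 nm. Rose Bengal sodium is the reference fluorophore for equivalence.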

[20] = qHTS assay for small molecule disruptors of the mitochondrial membrane potential (AID 720635); also: potency is read from the fitted curve at half-maximal effect
Procedure, shortened: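 Mitochondrial membrane potential tracked with Mito-MPS dye, red aggregates (ex 540/em 590 nm) against green monomers (ex 490/em 535 nm). Compound treatment 1 hr at 37C, dye 30 min in HepG2.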

Glucocorticoid receptor (Homo sapiens), sequence (P04150 whole entry, looked up): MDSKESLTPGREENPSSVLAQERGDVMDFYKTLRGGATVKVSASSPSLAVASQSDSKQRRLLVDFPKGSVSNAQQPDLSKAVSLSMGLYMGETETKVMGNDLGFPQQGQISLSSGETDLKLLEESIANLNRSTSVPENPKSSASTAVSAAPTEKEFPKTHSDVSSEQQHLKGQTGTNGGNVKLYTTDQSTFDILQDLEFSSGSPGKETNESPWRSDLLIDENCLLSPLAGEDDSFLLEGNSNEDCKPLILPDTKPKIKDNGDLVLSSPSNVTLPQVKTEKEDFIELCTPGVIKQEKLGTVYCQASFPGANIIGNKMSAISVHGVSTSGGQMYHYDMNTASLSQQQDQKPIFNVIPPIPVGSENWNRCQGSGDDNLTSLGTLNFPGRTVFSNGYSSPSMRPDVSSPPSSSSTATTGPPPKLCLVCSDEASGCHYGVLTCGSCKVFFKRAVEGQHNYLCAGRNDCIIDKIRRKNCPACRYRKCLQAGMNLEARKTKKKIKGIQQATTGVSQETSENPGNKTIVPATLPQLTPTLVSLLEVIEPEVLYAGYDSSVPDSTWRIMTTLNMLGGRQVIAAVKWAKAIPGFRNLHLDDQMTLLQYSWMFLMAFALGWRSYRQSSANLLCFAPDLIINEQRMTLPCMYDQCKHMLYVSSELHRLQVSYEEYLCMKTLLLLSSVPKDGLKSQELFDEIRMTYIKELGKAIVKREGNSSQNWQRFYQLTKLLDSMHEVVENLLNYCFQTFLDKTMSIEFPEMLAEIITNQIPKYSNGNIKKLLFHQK

CCOC(=O)Cc1cccc2ccccc12
Potency [1]: inactive
Potency [2]: inactive
Potency [3]: inactive
Potency [4]: inactive
Potency [5]: inactive
Potency [6]: inactive
Potency [7]: inactive
outcome [8]: inactive
Potency [9]: inactive
outcome [10]: inactive
outcome [11]: inactive
outcome [12]: inactive
Potency [13]: inactive
outcome [14]: inactive
Potency [15]: inactive
outcome [16]: inactive
Potency [17]: inactive
Potency [18]: inactive

CCCCC1=NC2(CCCC2)C(=O)N1Cc1ccc(-c2ccccc2-c2nn[nH]n2)cc1
Potency [1]: inactive
Potency [2]: inactive
Potency [3]: inactive
Potency [4]: inactive
Potency [5]: inactive
Potency [6]: inactive
Potency [7]: inactive
Potency [9]: inactive
outcome [11]: inactive
outcome [12]: inactive
Potency [19]: inactive
Potency [13]: inactive
outcome [14]: inactive
Potency [15]: inactive
outcome [16]: inactive

CC(COCCO)OCCO (stereo unspecified)
Potency [1]: inactive
Potency [2]: inactive
Potency [3]: inactive
Potency [4]: inactive
Potency [5]: inactive
Potency [6]: inactive
Potency [7]: inactive
Potency [9]: inactive
outcome [10]: inactive
outcome [11]: inactive
outcome [12]: inactive
Potency [19]: inactive
Potency [13]: inactive
outcome [14]: inactive
Potency [15]: inactive
outcome [16]: inactive

CC/C=C\CCOC(=O)CC
Potency [1]: inactive
Potency [2]: inactive
Potency [3]: inactive
Potency [4]: inactive
Potency [5]: inactive
Potency [7]: inactive
outcome [8]: inactive
Potency [9]: inactive
outcome [10]: inactive
outcome [11]: inactive
outcome [12]: inactive
Potency [19]: inactive
Potency [13]: inactive
outcome [14]: inactive
Potency [15]: inactive
outcome [16]: inactive

COC(=O)C1=C(C)NC(COC(N)=O)=C(C(=O)OC(C)C)C1c1cccc(Cl)c1Cl (stereo unspecified)
Potency [1]: 16.8 µM (active)
Potency [2]: inactive
Potency [3]: inactive
Potency [4]: inactive
Potency [20]: 26.6 µM (active)
Potency [6]: inactive
Potency [7]: inactive
Potency [9]: inactive
outcome [10]: inactive
outcome [12]: inactive
Potency [13]: inactive

C[C@H](CCC(=O)O)[C@H]1CC[C@H]2[C@@H]3CC[C@@H]4C[C@H](O)CC[C@]4(C)[C@H]3C[C@H](O)[C@]12C
Potency [1]: inactive
Potency [2]: inactive
Potency [3]: inactive
Potency [4]: inactive
Potency [5]: inactive
Potency [6]: inactive
Potency [7]: inactive
outcome [8]: inactive
Potency [9]: inactive
outcome [10]: inactive
outcome [11]: inactive
outcome [12]: inactive
Potency [19]: inactive
Potency [13]: inactive
outcome [14]: inactive
Potency [15]: inactive
outcome [16]: inactive
Potency [17]: inactive
Potency [18]: 49.1 µM (active)

O=C1[C@H]2CCCC[C@H]2C(=O)N1CCCCN1CCN(c2nsc3ccccc23)CC1
Potency [1]: inactive
Potency [2]: inactive
Potency [3]: inactive
Potency [4]: inactive
Potency [5]: inactive
Potency [7]: inactive
outcome [8]: inactive
outcome [11]: inactive
outcome [12]: inactive
Potency [19]: inactive
Potency [13]: inactive
outcome [14]: inactive
outcome [16]: inactive

CC(=O)[O][Al][O]C(C)=O
Potency [1]: inactive
Potency [2]: inactive
Potency [3]: inactive
Potency [4]: inactive
Potency [5]: inactive
Potency [6]: inactive
Potency [7]: inactive
outcome [8]: inactive
Potency [9]: inactive
outcome [10]: inactive
outcome [11]: inactive
outcome [12]: inactive
Potency [19]: inactive
Potency [13]: inactive
outcome [14]: inactive
Potency [15]: inactive
outcome [16]: inactive

COc1ccc(C(=O)c2ccc(OC)cc2O)c(O)c1
Potency [1]: 19.5 µM (active)
Potency [2]: inactive
Potency [3]: inactive
Potency [4]: inactive
Potency [20]: 6.16 µM (active)
Potency [6]: inactive
Potency [7]: inactive
outcome [8]: inactive
Potency [9]: inactive
outcome [10]: inactive
outcome [11]: inactive
outcome [12]: inactive
Potency [19]: inactive
Potency [13]: inactive
outcome [14]: inactive
outcome [16]: inactive
Potency [17]: inactive

COS(=O)(=O)C(F)(F)F
Potency [1]: inactive
Potency [2]: inactive
Potency [3]: inactive
Potency [4]: inactive
Potency [5]: inactive
Potency [6]: inactive
Potency [7]: inactive
outcome [8]: inactive
Potency [9]: inactive
outcome [10]: inactive
outcome [11]: inactive
outcome [12]: inactive
Potency [13]: inactive
outcome [14]: inactive
Potency [15]: inactive
outcome [16]: inactive
Potency [17]: inactive
Potency [18]: inactive

Cc1ccc(N=Nc2c(O)c(C(=O)O)cc3ccccc23)c(S(=O)(=O)O)c1
Potency [1]: inactive
Potency [2]: inactive
Potency [3]: inactive
Potency [4]: 11.8 µM (active)
Potency [5]: inactive
Potency [6]: inactive
Potency [7]: inactive
outcome [8]: inactive
Potency [9]: inactive
outcome [10]: inactive
outcome [11]: inactive
outcome [12]: inactive
Potency [13]: inactive
outcome [14]: inactive
Potency [15]: inactive
outcome [16]: inactive

CC(=O)c1ccc2c(c1)N(CCCN1CCC(CCO)CC1)c1ccccc1S2
Potency [1]: inactive
Potency [2]: inactive
Potency [3]: inactive
Potency [4]: inactive
Potency [5]: inactive
fluorescence, relative to Rose Bengal [6]: -0.311% [at 18.6 µM]
fluorescence, % of fluorescein control [7]: 0.043% [at 18.6 µM]
fluorescence, % of triamterene [8]: -0.0315% [at 18.6 µM]
fluorescence, % of fluorescent control [9]: -0.278% [at 18.6 µM]
fluorescence, % of fluorescein [10]: -0.0765% [at 18.6 µM]
fluorescence, % of fluorescent control [11]: -0.0632% [at 18.6 µM]
activity change [12]: -0.164% [at 18.6 µM]
fluorescence, % of fluorescent control [19]: -0.134% [at 18.6 µM]
fluorescence, % of Rose Bengal [13]: 0.583% [at 18.6 µM]
fluorescence, % of fluorescent control [14]: -0.0052% [at 18.6 µM]
fluorescence, % of fluorescein control [15]: 0.041% [at 18.6 µM]
fluorescence, % of fluorescent control [16]: -0.011% [at 18.6 µM]
Potency [17]: inactive
Potency [18]: inactive

Nc1c(CC(=O)O)cccc1C(=O)c1ccc(Br)cc1
Potency [1]: inactive
Potency [2]: inactive
Potency [3]: inactive
Potency [4]: inactive
Potency [5]: inactive
Potency [6]: inactive
Potency [7]: inactive
outcome [8]: inactive
Potency [9]: inactive
outcome [10]: inactive
outcome [11]: inactive
outcome [12]: inactive
Potency [13]: inactive
outcome [14]: inactive
Potency [15]: inactive
outcome [16]: inactive
